# AHR act = human AHR activation; 320,000 tested, 2.5% active; AHR-responsive luciferase reporter cells, luminescence; activation, % at 5 µM; in the data active means activation above about 47%
# Target sequence (P35869 whole entry, looked up): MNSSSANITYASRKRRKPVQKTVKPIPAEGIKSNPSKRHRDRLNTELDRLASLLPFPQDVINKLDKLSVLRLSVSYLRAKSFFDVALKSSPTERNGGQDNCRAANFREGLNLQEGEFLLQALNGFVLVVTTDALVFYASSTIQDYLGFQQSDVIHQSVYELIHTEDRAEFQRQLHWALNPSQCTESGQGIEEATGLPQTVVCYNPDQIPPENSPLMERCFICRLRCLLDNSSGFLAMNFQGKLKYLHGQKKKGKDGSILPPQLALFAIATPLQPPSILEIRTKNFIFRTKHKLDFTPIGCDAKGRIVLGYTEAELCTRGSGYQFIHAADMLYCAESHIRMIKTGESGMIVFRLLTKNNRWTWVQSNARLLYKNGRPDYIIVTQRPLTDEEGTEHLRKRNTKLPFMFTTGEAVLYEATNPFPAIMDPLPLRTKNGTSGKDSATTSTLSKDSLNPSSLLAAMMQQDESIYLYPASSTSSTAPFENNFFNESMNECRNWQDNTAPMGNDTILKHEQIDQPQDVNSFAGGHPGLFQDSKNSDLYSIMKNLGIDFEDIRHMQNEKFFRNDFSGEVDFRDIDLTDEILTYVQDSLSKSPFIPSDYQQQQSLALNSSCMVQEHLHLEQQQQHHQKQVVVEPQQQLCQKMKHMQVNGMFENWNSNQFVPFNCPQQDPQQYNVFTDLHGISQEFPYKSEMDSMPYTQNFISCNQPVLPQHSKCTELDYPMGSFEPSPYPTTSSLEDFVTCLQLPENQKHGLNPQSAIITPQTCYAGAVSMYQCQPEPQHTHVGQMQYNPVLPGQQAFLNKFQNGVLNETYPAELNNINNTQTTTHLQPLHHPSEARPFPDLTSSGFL
# SUMO Mot1 rescue = SUMOylation pathway inhibition by Mot1-301 growth rescue; S. cerevisiae Mot1-301 growth rescue, ATP luminescence, 38.5C; percent above DMSO median, 100 means doubled; growth rescue, % at 18.8 µM; 320,000 tested, 1% active; AID 2716;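 active means every valid replicate shows activation above 250% relative to neutral control wells; inactive means the rest, any valid replicate at or below 250%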
# NR3A LBD binder = modulators (binders) of human NR3A ligand-binding domain; NR3A LBD differential scanning fluorimetry, Tm shift; 0% = protein alone, 100% = glycine-bound protein; 340,000 tested, 2.5% active; Tm shift relative to glycine control, % at 25 µM;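 active means melting temperature shift of at least 10% of the positive control shift, at one fixed dose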
# AI-2 QS modul = Vibrio harveyi AI-2 quorum sensing modulation; Vibrio harveyi JMH597 AI-2 luminescence/OD600 ratio, 9 h; stronger effect = lower value; strain lacks LuxN and CqsS sensors; 0 = neutral-control median; activity change, % at 7.5 µM; 300,000 tested, 0.4% active; in the data active means activity change below about -75%, passing the limit was not always enough;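 further: luminescence divided by OD600 gain over 9 h not by final OD600 alone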
# NTR1 agonist = agonists of human neurotensin receptor NTR1. P30989. NTR1-U2OS beta-arrestin-GFP spot imaging, agonist mode. activation, % at 20 µM. 330,000 tested, 0.17% active. AID 493036;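 active means activation at or above 40% of the spot to cytoplasm intensity ratio, with at least 20 cells analyzed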
# Cardio protect = myocardial damage modulation in H9c2 cells; H9c2 cardiomyocytes, H2O2 injury protection, ATPLite, 2 h; protection from H2O2 cell death, % at 20 µM; 360,000 tested, 0.63% active; AID 588492;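 active means compounds giving at least 50% protection of heart cells from peroxide-induced death in the single-dose screen, raw or plate-pattern-corrected value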
# A number is an active result; i = inactive; nt = no result shown. In the library only some 6.2% were active in any assay of this set; here they are far more common.
SMILES,AHR act,SUMO Mot1 rescue,NR3A LBD binder,AI-2 QS modul,NTR1 agonist,Cardio protect
CCN(CCNc1ccc(Cl)cc1[N+](=O)[O-])C(=O)c1cc([N+](=O)[O-])c(N(C)C)cc1OC,i,i,16,i,i,i
O=C(CC1OC(=O)c2ccccc21)Nc1cc(Cl)ccc1N1CCCC1 (stereo not given),i,i,i,i,i,i
CC(=O)Nc1ccc(S(=O)(=O)Nc2ccc(-n3cnnn3)cc2)cc1,i,i,i,nt,i,i
COc1ccccc1N(CC(=O)N1CCCCC1C)S(=O)(=O)c1ccc(Cl)cc1 (stereo not given),nt,nt,nt,nt,nt,i
COCC(=O)Nc1ccc(S(=O)(=O)NCC2CCCO2)cc1 (stereo not given),i,i,i,i,i,i
Cc1ccccc1-c1cc(-c2ccccc2O)on1,73,i,i,i,i,i
C/C(=N\Nc1ccccn1)c1ccc2c(c1)OCO2,58.9,i,i,i,i,i
Cc1[nH]c(C)c(S(=O)(=O)Nc2cccc(Cl)c2C)c1C(=O)N1CCCCC1,i,i,i,i,i,i
NS(=O)(=O)c1ccc(NC(=O)/C=C/c2ccc(S(=O)(=O)NCc3ccco3)cc2)cc1,i,i,38,i,i,i
Cc1onc(-c2ccccc2)c1CNC(=O)Nc1ccc(C(F)(F)F)cc1,i,i,10.9,i,i,i
Cc1ccc(-c2nc(NCc3ccco3)c3ccccc3n2)cc1,i,i,i,i,i,i
Cc1ccnc(NS(=O)(=O)c2ccc(N3C(=O)c4c(Cl)c(Cl)c(Cl)c(Cl)c4C3=O)cc2)n1,i,i,28,i,i,i
COc1ccccc1NC(=O)CC(=O)c1cccc([N+](=O)[O-])c1,i,i,i,i,i,i
COc1ccccc1-c1nnc(NC(=O)C(C)Sc2nncn2C)s1 (stereo not given),i,i,i,i,i,i
CCOC(=O)c1cnc(SC)nc1Oc1cccc(NC(=O)c2ccc(C)cc2)c1,i,i,17,i,i,i
COc1ccc(NC(=O)COC(=O)c2ccccc2SCC(=O)N2CCCC2)cc1,i,i,19,i,i,i
CC(C)c1ccc(NC2CCCN(C(=O)CSc3nncn3C)C2)cc1 (stereo not given),i,i,i,i,i,i
COc1cccc(C(=O)Nc2cccc(C(C)=O)c2)c1,i,i,i,i,i,i
O=C(Nc1ccc(Cl)cc1)Nc1ccc2c(c1)N1CCN=C1S2,i,i,14,i,i,i
O=C1C=C(c2ccccc2)C(=O)N1Nc1ccccc1,i,i,i,i,i,i
Cc1nn(-c2cccc(C(F)(F)F)c2)c(=O)c2ccccc12,50,i,i,i,i,i
COc1ccc(/C=N/NC(=O)c2nnn(-c3nonc3N)c2-c2cccc(OC)c2)cc1,i,i,i,i,i,i
COc1ccccc1NC(=S)NCCc1c[nH]c2ccccc12,i,i,i,i,i,i
O=C(Nc1cc(S(=O)(=O)N2CCCC2)ccc1Cl)c1cc(F)c(F)c(F)c1F,i,i,i,nt,i,i
COc1ccccc1Nc1nc(-c2cccc(N3C(=O)c4ccccc4C3=O)c2)cs1,i,i,15.5,i,i,i
SMILES,AHR act,SUMO Mot1 rescue,NR3A LBD binder,AI-2 QS modul,NTR1 agonist,Cardio protect
CCOC(=O)[C@H]1[C@H]2COc3ccc(OC)cc3[C@@H]2N2C(=O)CN(Cc3ccccc3)C(=O)[C@@]12C,i,i,i,nt,i,i
Oc1c(C=Nc2cccc3cccnc23)sc2ccccc12,58,i,nt,i,i,nt
Nc1nn2c(-c3ccccc3)cc(=O)[nH]c2c1N=Nc1ccc(O)cc1,i,i,27,i,i,i
O=[N+]([O-])c1ccc(NN=Cc2ccccc2)nc1,nt,nt,i,nt,nt,i
COc1ccc(-c2csc(NC(=O)c3cccc(N4C(=O)CCC4=O)c3)n2)cc1OC,i,i,i,nt,i,84.8
CSc1nsc2nc(=O)c(/C=C3\C=Nc4ccccc43)c(N)n12,i,i,22,i,i,i
O=S1(=O)C=C(Oc2ccc(F)cc2)c2ccccc21,i,i,i,i,i,i
Cc1ccc(C(=O)Nc2ccccc2Oc2ccccc2)cc1[N+](=O)[O-],74,i,i,i,i,i
CC#CC(=O)N1CCC(CCC(=O)N(C)Cc2ccccc2)CC1,i,i,i,i,i,i
O=C(CSc1cccc2cccnc12)N/N=C/c1cccc(O)c1,i,i,i,i,i,i
Cc1ccccc1C(=O)N1CCC(C(=O)N(CC(C)C)c2c(N)n(Cc3ccccc3)c(=O)[nH]c2=O)CC1,i,336,i,i,i,i
Cc1ccc(S(=O)(=O)NNC(=O)Nc2ccc(Cl)c(Cl)c2)cc1,i,i,i,i,i,i
CCOC(=O)C1CCN(S(=O)(=O)c2ccc(Cl)s2)CC1,i,i,i,nt,i,i
C(=N\Nc1nc2ccccc2s1)/c1ccccn1,i,i,i,i,i,nt
O=C(CN1CCCC1)N1c2ccccc2Sc2ccc(C(F)(F)F)cc21,i,i,i,i,i,i
O=[N+]([O-])c1cccc(/C=C/c2nc[nH]c2[N+](=O)[O-])c1,i,i,16,i,i,i
Cc1ccc(C(=O)NC(NC(=S)Nc2ccc(S(N)(=O)=O)cc2)C(Cl)(Cl)Cl)cc1 (stereo not given),i,i,19,i,i,i
Cc1cc(=O)[nH]c(/N=C(\N)Nc2ccc(Oc3ccccc3)cc2)n1,i,i,i,i,i,i
COc1cccc(Nc2nc(NCCO)nc(N3CCCC3)n2)c1,48,i,i,i,i,i
COCC(C)n1c(C)cc(C(=O)COC(=O)CN=C2NS(=O)(=O)c3ccccc32)c1C (stereo not given),i,i,10,i,i,i
Clc1ccc(Nc2ccc(-n3ccnc3)nn2)cc1Cl,i,i,19,i,i,i
Cc1occc1C(=O)N/N=C/c1ccccn1,i,i,i,i,i,i
CS(=O)(=O)c1ccc2nc(NC(=O)C3CC3)sc2c1,i,i,i,i,i,i
CCOc1ccc(S(=O)(=O)NCc2cccs2)cc1,i,i,i,i,i,i
COc1ccc(NC(=O)c2cnn(-c3ccccc3)c2C)cc1,i,i,i,i,i,i
Cc1ncc(CO)c(/C=N/NC(=O)c2ccccc2Br)c1O,i,i,i,i,i,i
CC(NC(=O)c1ccc2c(c1)C(=O)N(Cc1cccnc1)C2=O)c1ccccc1 (stereo not given),i,i,i,i,i,i
C=C(C)C1CC=C(C)/C(=N\NC(=S)Nc2ccc(C)cc2)C1 (stereo not given),48.0,i,i,i,i,i
COc1ccc(CN2CCN(C(c3ccc(F)cc3)c3ccc(F)cc3)CC2)c(OC)c1OC,i,i,12.9,i,i,i
C[C@H](NC(=O)C1CCN(S(=O)(=O)c2ccccc2)CC1)C(=O)NCc1ccc(Cl)c(Cl)c1,i,i,i,i,i,i

# Screening data (PubChem BioAssay)
